Values joined by “and” are separate entries in the source; they are usually repeats but may differ in a detail not shown here. Equal values may be shown once. Out of some 52,000 compounds screened, about 4,300 (8.3%) were called active. Rule as the data show it: active = survival mostly below about 52% (no sharp cut-off); inactive = mostly above about 56%. Only a selection was taken, and actives are over-represented in it overall. Some compounds were tested as several samples or in several runs, with calls that do not always agree.

In this test the test system is DeltatarO mutant. Put plainly: S. aureus survival, RN4220 and DeltatarO strains – OD600, teichoic acid synthesis inhibitors, primary screen (AID 463173). The note with it: S. aureus RN4220 wild type/DeltatarO growth, OD600, 18 h, stronger effect = lower value, screened at 18.75 µg/mL (by protocol).
In the case of `O=C(CSc1nc(-c2ccccc2)nc2c1CCCC2)c1ccc(F)cc1`, the survival was 83% (inactive).

Regarding `COc1ccc(N2CC(NC(=O)c3c(F)cccc3Cl)CC2=O)cc1OC` (centres undefined), the survival is 95% (inactive).

Take `COc1ccc(CNC(=O)Cn2ccc3cc(S(=O)(=O)N4CCCCC4)ccc32)c(OC)c1`: the survival was 72% (inactive).

Regarding `CCOC(=O)C1CCN(c2c(C(=O)c3ccc(C)cc3)cnc3ccc(F)cc23)CC1`, the survival was 2% (active).

As for `COc1ccc(CCNC(=O)c2ccc3c(c2)CCN3S(C)(=O)=O)cc1`, the survival is 82% (inactive).

On to `COc1ccc(-c2noc(CSc3nnc(C)n3-c3ccc(C)cc3)n2)cc1OC`, for which the survival is 59% (inactive).

On to `CN(C)c1ccc(CNC(=O)c2cnc3sc(N4CCOCC4)nn3c2=O)cc1`, for which the survival was 85% (inactive).

As for `Cc1nc2nc(SCC(=O)NC3CCCCC3)nn2c(C)c1Cc1ccccc1Cl`, the survival is 25% (active).

With `CCc1cccc(C)c1Nc1c(-c2ccc(SC)cc2)nc2sccn12`, the survival was 50% (inactive).

Consider `CN(CC(=O)Nc1cccc(F)c1)S(=O)(=O)c1ccc2c(c1)n(C)c(=O)c(=O)n2C`, for which the survival is 102% (inactive).

For `Cc1ccc(CCNC(=O)C(CC(C)C)NS(=O)(=O)c2ccc3c(c2)oc(=O)n3C)cc1` (centres undefined), the survival is 93% (inactive).

As for `CCOC(=O)c1cc(S(=O)(=O)NCc2ccc(Cl)cc2)[nH]n1`, the survival was 87% (inactive).

With `O=C(Cn1cc(C(=O)c2ccco2)c2ccccc21)Nc1ccccc1`, the survival was 41% (active) and 47% (inactive).

Regarding `CCc1c(C)nc2nncn2c1NCc1ccccc1`, the survival was 85% (inactive).

Take `CCOc1ccc(NC(=O)c2cc3cc4ccc(C)cc4nc3o2)cc1`: the survival was 83% (inactive).

Turning to `COc1ccc(-n2ccnc(NCCc3ccc(S(N)(=O)=O)cc3)c2=O)cc1`, the survival was 66% (inactive).

On to `Cc1ccccc1-c1nc(CS(=O)(=O)CC(=O)N2CCN(c3ccccc3)CC2)c(C)o1`, for which the survival was 65% (inactive).

For `COc1ccccc1NC(=O)c1ncn(-c2ccccc2)n1`, the survival was 115% (inactive).

For the compound `COc1cccc(C(=O)Nc2ccccc2-c2nc3ccccc3s2)c1`, the survival is 33% (active).

Consider `CCc1ccccc1NC(=O)c1nc(-c2ccncc2)no1`, for which the survival was 46% (inactive).

In the case of `COC(=O)C1=NNC2(c3ccc(C)cc3)C(=O)N(c3ccc(C)cc3)C(=O)C12` (centres undefined), the survival is 107% (inactive).

In the case of `CCN1C(C(=O)c2ccccc2)=C(OC(=O)COc2ccccc2)c2ccccc2S1(=O)=O`, the survival was 41% (active).

On to `COc1cccc2[nH]c(C(=O)NCc3ccc4c(c3)CCN4C(=O)c3ccc(F)cc3)cc12`, for which the survival was 84% (inactive).

As to `CCOC(=O)Cn1nnc(-c2ccccc2)n1`, the survival is 95% (inactive).

For `CC(C)=CCc1c(O)cc(O)c2c1OC(c1ccccc1)CC2=O` (centres undefined), the survival was 1% (active).

For `Cc1cc(OCC(=O)Nc2sc3c(c2C#N)CCC(C)C3)ccc1Cl` (centres undefined), the survival is 78% (inactive).

On to `Cc1cccc(NC(=O)NCCOCCn2c(=O)oc3ccccc32)c1C`, for which the survival was 99% (inactive).

Take `O=C(NCc1ccco1)C(c1ccco1)N(C(=O)Cn1nnc2ccccc21)c1ccccc1` (centres undefined): the survival is 65% (inactive).

Regarding `COc1ccccc1N1CCN(c2nc3ccc(C)cc3nc2-n2nc(C)cc2C)CC1`, the survival is -5% (active).

For the compound `CCN1c2ccccc2-c2nc(SCC(=O)Nc3cc(C)c(Cl)cc3OC)ncc2S1(=O)=O`, the survival is 91% (inactive).

Turning to `O=S(=O)(Nc1ccc2oc3c(c2c1)CCCC3)c1cc(Cl)ccc1Cl`, the survival is 33% (active).

On to `CCOc1cc(C#N)c(NC(=O)Cn2nnc(-c3ccc(C)cc3)n2)cc1OCC`, for which the survival was 42% (active).

In the case of `CCN(CC)C(=O)c1sc2c(c1C)c(=O)n(-c1ccc(Cl)c(Cl)c1)c(=O)n2Cc1ccccc1C#N`, the survival is 83% (inactive).

Consider `Cc1cccc(N2CCN(C(=O)Cn3nc(C)n4cccc4c3=O)CC2C)c1` (centres undefined), for which the survival is 90% (inactive).

Regarding `COc1ccc(NC(=O)CC2Nc3ccccc3NC2=O)cc1` (centres undefined), the survival is 61% (active).

For the compound `Cc1cccc(CCNC(=O)c2nn(C)c3c2CSc2ccccc2-3)c1`, the survival was 77% (inactive).

Turning to `CCc1cccc(NC(=O)Nc2csc3c2CCCC3)c1`, the survival is 114% (inactive).

Turning to `O=C(NCCc1ccccc1)c1ccc(Cn2c(SCc3ccc(F)cc3)nc3cccnc32)cc1`, the survival was 95% (inactive).

As for `COc1ccccc1NC(=O)c1c(-c2ccc(C)cc2)nnc2ccccc12`, the survival was 105% (inactive).

With `CCCc1cc(=O)[nH]c(Nc2ccc(C(=O)O)cc2)n1`, the survival is 62% (inactive).

With `Cc1ccc(Cn2c(SCc3ccc(C(=O)NC4CCCCC4)cc3)nc3ccncc32)cc1`, the survival was 71% (inactive).

With `CCOC(=O)C1CCCN(C(=O)c2c(C)nn(-c3ccc(F)cc3)c2-n2cccc2)C1` (centres undefined), the survival was 113% (inactive).

Take `Cc1ccc(C2c3c(-c4cc(C)ccc4O)n[nH]c3C(=O)N2Cc2ccco2)cc1` (centres undefined): the survival was 1% (active).

Turning to `Cc1ccc(C)n1-c1nnc(N2CCCC(C(=O)NCc3ccc(F)cc3)C2)s1` (centres undefined), the survival is 93% (inactive).

Consider `CCOc1ccc(NC(=O)c2ccc3[nH]c(C)cc(=O)c3c2)cc1`, for which the survival was 79% (inactive).

For `CCn1c(C(=O)NCc2ccccc2C)cc2oc3ccccc3c21`, the survival is 14% (active).

For the compound `CC(=O)c1cccc(NC(=O)C(C)n2c(=O)cc(-c3ccccc3)c3c(C)nn(C)c32)c1` (centres undefined), the survival was 102% (inactive).

With `Cc1ccc(CNC(=O)c2cc3c(=O)n(Cc4ccco4)ccc3nc2C)cc1`, the survival was 87% (inactive).

On to `N#Cc1ccc(CSc2nnc(-c3ccc(Br)cc3)o2)cc1`, for which the survival is 87% (inactive).

Consider `COc1ccc(OC)c(NC(=O)Cc2coc3ccc(C(C)C)cc23)c1`, for which the survival is 73% (inactive).

Regarding `CCOc1ccc(CNC(=O)c2cnc3sc(N4CCOCC4)nn3c2=O)cc1`, the survival was 81% (inactive).

With `Cc1ccccc1CNC(=O)c1oc2c(c1C)-c1nn(Cc3ccc(Cl)cc3)cc1CC2`, the survival is 73% (inactive).

On to `COc1ccc(Br)cc1CNC(=O)c1cc(=O)[nH]c2ccc(S(=O)(=O)N3CCCCC3)cc12`, for which the survival was 84% (inactive).

Turning to `COc1ccc(CCN2C(=O)N(c3ccc(F)cc3)C(=O)C2CC(=O)Nc2ccc(F)c(F)c2)cc1` (centres undefined), the survival was 61% (inactive).

For `COC(=O)c1ccc(NC(=O)CCS(=O)(=O)c2ccc(Br)s2)cc1`, the survival was 60% (inactive).

As to `O=C(CSc1nc2ccccc2n1Cc1ccc(F)cc1)N1CCN(c2ccc(F)cc2)CC1`, the survival was 92% (inactive).

As for `Cc1ccc(-c2nc(C)c(CCNC(=O)c3ccccc3Br)s2)cc1`, the survival is 72% (inactive).

As to `COc1ccc2c(c1)c1c(c(=O)n(Cc3ccccc3)c(=O)n1Cc1cccc(Cl)c1)n2C`, the survival is 82% (inactive).

For `O=C(CSc1nc2c([nH]c3ccccc32)c(=O)n1-c1ccccc1)c1ccc(Cl)cc1`, the survival is 92% (inactive).

(Values after PubChem BioAssay AID463173 (ICCB-Longwood Screening Facility, Harvard Medical School, 2010).)
